Measured values taken from the supplement of paper PMC9694430.
Structures can show the parent of a compound that is named as a salt.

Experiments:
Assay in all cases: thermal shift delta Tm vs DMSO control; higher = stronger stabilization (binding)
Details in all cases: 12.5 µM; protein concentration 2 µM
LOC_OS01G01410-cb001 = tested on: LOC_OS01G01410-cb001
Summary of the method: (§1)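 Heating from 25°C to 95°C at 0.05°C/s, fluorescence was recorded for 19.5 μl wells of 2 μM E. coli-expressed, purified rice kinase domain in 100 mM potassium phosphate pH 7.5, 150 mM NaCl, 10% glycerol and 5 × SYPRO Orange with compound in DMSO. Boltzmann fits gave melting temperatures for this differential scanning fluorimetry assay. The shift reported is the mean of three replicates against the DMSO-only protein.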

LOC_OS01G02750-cb003 = tested on: LOC_OS01G02750-cb003
Summary of the method: as §1

LOC_OS01G10900-cb004 = tested on: LOC_OS01G10900-cb004
Summary of the method: as §1

LOC_OS01G13800-cb001 = tested on: LOC_OS01G13800-cb001
Summary of the method: as §1

LOC_OS01G14860-cb001 = tested on: LOC_OS01G14860-cb001
Summary of the method: as §1

LOC_OS01G21960-cb002 = tested on: LOC_OS01G21960-cb002
Summary of the method: as §1

LOC_OS01G39600-cb002 = tested on: LOC_OS01G39600-cb002
Summary of the method: as §1

LOC_OS01G48390-cb002 = tested on: LOC_OS01G48390-cb002
Summary of the method: as §1

LOC_OS01G51400-cb002 = tested on: LOC_OS01G51400-cb002
Summary of the method: as §1

LOC_OS01G52050-cb004 = tested on: T1, LOC_OS01G52050-cb004
T1 sequence (whole entry): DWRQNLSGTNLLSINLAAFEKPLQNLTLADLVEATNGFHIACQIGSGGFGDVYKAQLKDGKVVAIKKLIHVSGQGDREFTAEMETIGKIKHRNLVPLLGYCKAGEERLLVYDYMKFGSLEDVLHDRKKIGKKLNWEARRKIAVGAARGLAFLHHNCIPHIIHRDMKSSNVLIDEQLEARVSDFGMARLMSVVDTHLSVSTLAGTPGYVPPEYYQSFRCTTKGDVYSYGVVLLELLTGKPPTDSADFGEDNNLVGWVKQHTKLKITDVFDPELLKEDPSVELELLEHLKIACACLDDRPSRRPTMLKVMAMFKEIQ
Summary of the method: as §1
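Also: purified Escherichia coli-expressed rice kinase domain construct.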

Row | SMILES | thermal shift delta Tm (LOC_OS01G01410-cb001) | thermal shift delta Tm (LOC_OS01G02750-cb003) | thermal shift delta Tm (LOC_OS01G10900-cb004) | thermal shift delta Tm (LOC_OS01G13800-cb001) | thermal shift delta Tm (LOC_OS01G14860-cb001) | thermal shift delta Tm (LOC_OS01G21960-cb002) | thermal shift delta Tm (LOC_OS01G39600-cb002) | thermal shift delta Tm (LOC_OS01G48390-cb002) | thermal shift delta Tm (LOC_OS01G51400-cb002) | thermal shift delta Tm (LOC_OS01G52050-cb004)
1 | CCn1c(N)c(C(=O)NC)c(=O)c2ccc(C#CC(C)(O)COC)nc21 (stereo not given) | 0.45 °C | 0.44 °C | -0.01 °C | -0.17 °C | 0.21 °C | 0.3 °C | -1.69 °C | 0.18 °C | 0.37 °C | 0.36 °C
2 | O=C(Nc1c[nH]nc1-c1nc2ccc(CN3CCOCC3)cc2[nH]1)NC1CC1 | 5.91 °C | 3.78 °C | 2.15 °C | -0.38 °C | 8.12 °C | 3.45 °C | 6.02 °C | 2.89 °C | 0.42 °C | 7.67 °C
3 | N#Cc1c(Oc2ccc(F)c(NC(=O)Cc3cccc(C(F)(F)F)c3)c2)ccc2nc(NC(=O)C3CC3)sc12 | 1 °C | 2.13 °C | 0.14 °C | 0.81 °C | 0.57 °C | 1.14 °C | 0.16 °C | 1.04 °C | 1.02 °C | 0.32 °C
4 | COc1cc(F)c(F)c(Nc2ccc(I)cc2F)c1NS(=O)(=O)C1(C[C@H](O)CO)CC1 [Refametinib (RDEA119, Bay 86-9766)] | 1.35 °C | -1.27 °C | 0.47 °C | 0.32 °C | 0.61 °C | 0.52 °C | -0.03 °C | 0.23 °C | 0.02 °C | 1.46 °C
5 | O=C(O)c1ccc(-c2c[nH]c3ncc(-c4ccccc4)cc23)cc1C1CCCC1 | 5.06 °C | 4.25 °C | 0.46 °C | -0.9 °C | 5.49 °C | 1.3 °C | 14.5 °C | -1.42 °C | -0.58 °C | 10.5 °C
6 | C#Cc1cccc(Nc2ncnc3cc4c(cc23)OCCOCCOCCO4)c1 [Icotinib] | -0.52 °C | 0.8 °C | 0.96 °C | 0.01 °C | 0.16 °C | 0.74 °C | 2.84 °C | 2.19 °C | 0.45 °C | 0.36 °C
7 | COc1nccnc1NS(=O)(=O)c1ccc(NC(=O)/C=C/c2ccc([N+](=O)[O-])s2)cc1 [Necrosulfonamide] | 1.29 °C | 0.21 °C | 2.42 °C | 1.27 °C | 0.78 °C | 0.24 °C | -1.55 °C | 0.84 °C | -0.04 °C | 0.81 °C
8 | C[C@@H](Oc1ccc2[nH]nc(/C=C/c3cnn(CCO)c3)c2c1)c1c(Cl)cncc1Cl | 5.27 °C | 7.14 °C | 7 °C | -0.36 °C | 5.34 °C | 3.51 °C | 9.68 °C | 4.56 °C | 0.89 °C | 11.2 °C
9 | COc1cc2c(cc1OC)[C@@H]1C(=O)c3ccc4c(c3O[C@@H]1CO2)C=CC(C)(C)O4 [Deguelin] | 0.07 °C | 0.45 °C | 0.52 °C | 0.41 °C | 0.23 °C | 0.41 °C | -0.1 °C | 0.4 °C | -0.11 °C | 0.13 °C
10 | CNC(=O)c1cc(Oc2ccc(NC(=O)Nc3ccc(Cl)c(C(F)(F)F)c3)cc2)ccn1 [Sorafenib] | 1.65 °C | 3.61 °C | 1.53 °C | 1.59 °C | 4.41 °C | 2.7 °C | 1.52 °C | 2.74 °C | 0.71 °C | 5.22 °C
11 | O=C1c2c(O)cc(O)cc2OC(c2ccc(O)c(O)c2)C1O (stereo not given) [Taxifolin (Dihydroquercetin)] | 0.87 °C | 0.83 °C | 0.4 °C | 0.01 °C | 0.34 °C | 0.61 °C | 0.19 °C | 0.17 °C | 0.11 °C | 0.49 °C
12 | O=C(Nc1cccc(Cl)c1)Nc1ncc(CCNc2ncnc3ccsc23)s1 [SNS-314 Mesylate] | 3.62 °C | 3.42 °C | 2.72 °C | 0.91 °C | 2.61 °C | 2.26 °C | 2.71 °C | 1.79 °C | 0.41 °C | 4.19 °C
13 | CCCCCCCCCCCCCCCCOP(=O)([O-])OCC[N+](C)(C)C [Miltefosine] | -6.86 °C | -17.5 °C | -2.68 °C | -7.38 °C | -3.1 °C | -5.94 °C | -5.77 °C | -3.18 °C | -3.78 °C | -6.22 °C
14 | N#CC1(c2ccc(NC(=O)c3cccnc3NCc3ccncc3)cc2)CCCC1 [Apatinib] | 1.1 °C | 0.48 °C | 0.27 °C | 0.11 °C | 0.52 °C | 0.5 °C | 0.01 °C | 0.55 °C | 0.33 °C | 0.12 °C
15 | C[C@]1(O)C[C@@H](c2nc(-c3ccc4ccc(-c5ccccc5)nc4c3)c3c(N)nccn32)C1 [Linsitinib (OSI-906)] | 1.14 °C | -0.88 °C | 0.14 °C | 0.82 °C | 0.26 °C | 0.9 °C | 1.68 °C | 0.41 °C | 0.44 °C | -0.16 °C
16 | Cc1cnc(Nc2ccc(N3CCN(C)CC3)cc2)nc1Nc1cccc(S(=O)(=O)NC(C)(C)C)c1 | 1.26 °C | 0.29 °C | 0.71 °C | 0.25 °C | 1.34 °C | 2.76 °C | 6.04 °C | 1.61 °C | 0.64 °C | 3.19 °C
17 | COc1cc(OC)c(/C=C/S(=O)(=O)Cc2ccc(OC)c(NCC(=O)O)c2)c(OC)c1 | 0.51 °C | 1.22 °C | 0.58 °C | 0.83 °C | 0.27 °C | 0.96 °C | -0.03 °C | 0.33 °C | 0.1 °C | 0.51 °C
18 | Cc1cc(Nc2ncc(Cl)c(Nc3ccccc3S(=O)(=O)C(C)C)n2)c(OC(C)C)cc1C1CCNCC1 [Ceritinib (LDK378)] | 0.47 °C | 1.1 °C | 0.21 °C | -0.57 °C | 0.83 °C | 0.34 °C | 2.1 °C | 0.85 °C | 0.35 °C | 0.22 °C
19 | C[C@@H](Nc1cc(F)cc(F)c1)c1cc(C(=O)N(C)C)cc2c(=O)cc(N3CCOCC3)oc12 | 0.11 °C | 1.11 °C | 0.28 °C | 0.04 °C | 0.22 °C | -0.4 °C | -0.77 °C | 0.46 °C | 0.01 °C | -0.12 °C
20 | CCn1c(C(=O)N(C2CC2)C2CC2)cc2c3c(ncn3C)c(Nc3cc(C)n(C)n3)nc21 | 0.37 °C | 1.05 °C | -0.06 °C | 0.41 °C | 0.41 °C | 1.12 °C | -0.02 °C | 0.34 °C | 0.23 °C | 0.97 °C
21 | CN1CCN(Cc2ccc(-c3cnc4[nH]cc(-c5ccc6[nH]ccc6c5)c4c3)cc2)CC1 | 3.79 °C | 5.34 °C | 4.45 °C | -0.19 °C | 4.87 °C | 4.44 °C | 9 °C | 3.1 °C | 0.11 °C | 9.93 °C
